# Test results from PubChem BioAssay (NCI).
# The panel holds about 83,000 compounds, 20% with a hit somewhere; the sample as a whole holds those more often.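 Values shown are percent growth following 48 h exposure of cells in 96-well plates to a single concentration of compound; below 10 was considered active.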 The source made the active and inactive calls.
# Tested on: M14 melanoma
# Test: NCI-60 one-dose screen, 48 h (100 = growth as untreated, 0 = no growth, -100 = all killed)
# Details: 10 µM unless noted
# Method: Growth inhibition of the M14 human tumor cell line is measured as a screen for anti-cancer activity. Cells are grown in 96 well plates and exposed to the test compound for 48 hours. Compounds are tested at a single concentration, which is 10^-5 M for most compounds. The reported endpoint is percent growth (GI% or GIPRCNT), where numbers from 0 - 100% represent growth inhibition, and numbers from -100% - 0 represent cell death. For example, a value of 40 represents 60% growth inhibition. A value of 0 means no net growth occurred over the course of the experiment. A value of -40 indicates 40% of cells at the beginning of the experiment died by the end of the experiment. A value of -100 means all cells are dead at the end of the experiment.
# NCI-60 Human Tumor Cell Lines Screen was performed using the standard one-dose NCI protocol, which is described in more detail at https://dtp.cancer.gov/discovery_development/nci-60/default.htm.
# Compounds with GIPRCNT values below 10 were considered active. Activity score was based on GIPRCNT using the following formula: […]
# Score is 0 for GIPRCNT values of 100 or above, 50 for GIPRCNT values of 0, and 100 for GIPRCNT values of -100.
row,Structure (SMILES),growth
1,O=C(CN1CCN(c2ccc(Cl)cc2)CC1)N1CCN(c2nnc(-c3ccc(Cl)cc3)c(-c3ccc(Cl)cc3)n2)CC1,74.3% (inactive)
2,Cc1c2oc3c(C)ccc(C(=O)OC(C)C4NC(=O)C(C(C)C)N(C)C(=O)CN(C)C(=O)C5CCCN5C(=O)C(C(C)C)NC4=O)c3nc-2c(C(=O)OC(C)C2NC(=O)C(C(C)C)N(C)C(=O)CN(C)C(=O)C3CCCN3C(=O)C(C(C)C)NC2=O)c(N)c1=O (stereo not given),-55.7% (active)
3,COc1ccc2[nH]c(=O)c(CNc3ccc(Nc4nccc(-c5ccc(Cl)cc5)n4)cc3)cc2c1,111% (inactive)
4,c1ccc(-c2oc(-c3ccccc3)c3ccccc23)cc1,110% (inactive)
5,O=C1C(=O)/C(=C/c2ccccc2)CCCCCC/C1=C/c1ccccc1,50% (inactive)
6,N#CC(C#N)C(C#N)C#N,99.7% (inactive)
7,O=C(COc1cccc(/C=C2\Oc3ccc4ccccc4c3C2=O)c1)c1ccc(Cl)cc1,83.6% (inactive)
8,O=C1OC(Oc2ccccc2)(c2ccccc2)c2ccccc21 (stereo not given),111% (inactive)
9,O=C(Nc1ccccc1OC(=O)c1ccccc1)c1ccccc1,102% (inactive)
10,COc1ccc(CNC(=O)c2c(C)n([O-])c3ccccc3[n+]2=O)cc1,104% (inactive)
11,COc1cc(/C=C/c2cc(/C=C/c3ccc(O)c(OC)c3)n(C(=O)c3ccc(Cl)cc3)n2)ccc1O,-1.11% (active)
12,CC(NC(N)=S)c1ccccc1 (stereo not given),104% (inactive)
13,Cc1cc(C(=O)Nc2ccc3cc(CN4CCOCC4)ccc3n2)c(C)n1-c1ccccc1,13.5% (inactive)
14,CCCCN1c2nc3ccccc3cc2Sc2cc3ccccc3nc21,103% (inactive)
15,CCn1cnc(C[C@H](NC(=O)[C@H](CCCCNC(=O)Nc2cc(C(F)(F)F)cc(C(F)(F)F)c2)NC(=O)Nc2cc(C(F)(F)F)cc(C(F)(F)F)c2)C(=O)OC)c1,-97.4% [100 µM] (active)
16,O=C(C(=O)N1CCOCC1)c1cn(CCCn2cc(C(=O)C(=O)N3CCOCC3)c3ccccc32)c2ccccc12,101% (inactive)
17,CCSc1nc(-c2cccs2)n2nc(-c3ccco3)cc2n1,109% (inactive)
18,COc1ccc(-c2nnc3c4[nH]cnc4ncn23)c(OC)c1,10.5% (inactive)
19,COc1cnc2c(c1)C(=O)c1c-2n(CCCN2CCC(O)CC2)c(=O)c2cc(F)ccc12,-22.4% (active)
20,O=C(Nc1cccc(Cl)c1)Nc1cccc(Cl)c1,75.7% (inactive)

row,Structure (SMILES),growth
1,CC1CN(C2CCCCC2)C(=O)NC1=O (stereo not given),99.3% (inactive)
2,C#C[C@]1(O)CCC2C3CCc4cc(O)ccc4C3CC[C@@]21C (stereo not given in full),20.4% (inactive)
3,FCc1ncc(-c2ccc(C(F)(F)F)cc2)c(NC2CCCCCC2)n1,2.44% [100 µM] (active)
4,COc1cc(/C=C/C(=O)c2c(C)n([O-])c3ccc(Cl)cc3[n+]2=O)cc(OC)c1OC,78.4% (inactive)
5,O=C(O)CCC(=O)OC[C@@H](NC(=O)C(Cl)Cl)[C@H](O)c1ccc([N+](=O)[O-])cc1,98% (inactive)
6,COc1cnc2c(c1)C(=O)c1c-2n(CCCN2CCNCC2)c(=O)c2cc(F)ccc12,-56.7% (active)
7,CN(C)c1ccc(-n2nc3ccccc3n2)cc1,92.2% (inactive)
8,CCOC(=O)Nc1ccc2c3c(cccc13)-c1ccccc1-2,6.41% (active)
9,Cc1cc(C)c(C(=O)c2cccs2)c(C)c1,103% (inactive)
10,COc1ccc2nc(N/N=C(\C)c3ccccn3)cc(C)c2c1,-78.7% (active)
11,CCOC(=O)C1C(=O)NC(C(=O)OCC)(C(=O)OCC)C1CC (stereo not given),110% (inactive)
12,Nc1nc(Nc2ccccc2SSc2ccccc2Nc2nc(N)nc(-c3cccc(Cl)c3)n2)nc(-c2cccc(Cl)c2)n1,95.4% (inactive)
13,C/C(=C\CCc1ccoc1)CC/C=C(\C)CCCN1CCOCC1,62.6% (inactive)
14,CCCCCCC(CC#N)(CCC)CCCC (stereo not given),110% (inactive)
15,O=C(Nc1nc2ccc(OC(F)(F)F)cc2s1)c1ccc(F)cc1,37.3% (inactive)
16,COc1cc(/C=C2\SC(N3CCCCC3)=NC2=O)ccc1OCCCCCCOc1ccc(/C=C2\SC(N3CCCCC3)=NC2=O)cc1OC,13.1% (inactive)
17,O=CN1N=C(c2ccc(Nc3ccnc4cc(Cl)ccc34)cc2)CC1c1ccc(Cl)cc1 (stereo not given),39.3% (inactive)
18,COc1ccc(-c2nc3sc4c(c3c(=O)[nH]2)CCCCCC4)cc1,33.7% (inactive)
19,C=C(CN1CCc2c([nH]c3ccccc23)C1)c1ccc(C(=O)Nc2ccon2)cc1,95.6% (inactive)
20,O=C(CNc1ccc2c(c1)C(=O)c1ccccc1C2=O)Nc1ccc2c(c1)C(=O)c1ccccc1C2=O,-79.3% (active)
